The results in this text go back to PubChem BioAssay (Tox21).

Inconclusive results are not listed. Calls of active or inactive are those of the source. The call rests on the fitted dose curve; in most records, active means well fitted activation curve with a large enough effect in the signal ratio in the repeat runs (not every such curve was filed as active); inconclusive means weak or mixed curves, or effect the other way; inactive means flat fitted curve, though single readings scatter; the % refers to the signal ratio.

The nature of the assay: qHTS assay to identify small molecule agonists of the endoplasmic reticulum stress response signaling pathway (AID 1159516). The note with it: ESRE-bla HeLa, ER stress beta-lactamase reporter, 5 h; series mostly up to 61 µM. The text has this: National Center for Advancing Translational Sciences [NCATS]
NIH Chemical Genomics Center [NCGC]
U.S. Environmental Protection Agency [EPA]
National Institutes of Environmental Health Sciences [NIEHS]
National Toxicology Program [NTP]
U.S. Food and Drug Administration [FDA]
Endoplasmic Reticulum (ER) plays an important role in cellular signaling, protein folding/maturation, stress response, lipid biosynthesis, calcium storage and release etc. Under stress conditions, proteins in ER misfold or unfold, and leading to the expression of ER stress responsive genes. ER stress has been associated with a variety of pathophysiological conditions such as cancer, inflammation, neurodegenerative diseases, diabetes, ischemic heart disease etc. To identify the compounds that induce ER stress response, an ER stress reporter cell line, CellSensor ESRE-bla HeLa (Life Technologies, Carlsbad, CA) containing a beta-lactamase reporter gene under control of the Endoplasmic reticulum Stress Response Element (ESRE) was used to screen Tox21 10K compound library.
Tox21 Assay Protocol Summary:
ESRE-bla HeLa cells were dispensed at 1,500 cells/6 uL of assay medium per well into black wall/clear-bottom 1536-well plates using a Multidrop Combi (ThermoFisher Scientific, Waltham, MA) dispenser. After the assay plates were incubated at 37 C and 5% CO2 for an overnight, 23 nL of compounds dissolved in DMSO, positive controls or DMSO only was transferred to the assay plate by a Pintool station (Kalypsys, San Diego, CA). The assay plates were incubated at 37 C and 5% CO2 for 5 hr. One uL of LiveBLAzer B/G FRET substrate (Life Technologies) was added using a Flying Reagent Dispenser (Aurora Discovery, San Diego, CA) and the plates were incubated at room temperature for 2 hr. Fluorescence intensity (405 nm excitation, 460 nm and 530 nm emissions) was measured using an Envision plate reader (PerkinElmer, Shelton, CT).
Background: In qHTS, concentration-response curves come from the screen itself.
`CC(Cl)(Cl)[N+](=O)[O-]`: the compound was classed as inactive.
With `CCCCCCBr`, the compound was called inactive.
As to `C[C@]12CC[C@H]3[C@@H](CCC4=CC(=O)CC[C@@]43C)[C@@H]1CC[C@@H]2C(=O)O`, the compound was classed as inactive.
As to `Cc1cnc[nH]1`, the call was inactive.
Under `COCC(=O)N(c1c(C)cccc1C)N1CCOC1=O` stands “inactive”.
Under `O=CNC(N1CCN(C(NC=O)C(Cl)(Cl)Cl)CC1)C(Cl)(Cl)Cl` (stereo not given) stands “inactive”; under `O=C1CN=C(c2ccccc2)c2cc([N+](=O)[O-])ccc2N1`, “inactive”.
To `O=C1OC(c2ccc(O)c(S(=O)(=O)O)c2)(c2ccc(O)c(S(=O)(=O)O)c2)c2c(Br)c(Br)c(Br)c(Br)c21` belongs “inactive”; to `N#CCNCC#N`, “inactive”.
For `CCOP(=S)(OCC)SCSP(=S)(OCC)OCC`, the result was inactive.
Regarding `CC1=C(C(=O)O)N2C(=O)[C@@H](N)[C@H]2SC1`, the compound was classed as inactive.
Under `CNC(=O)Oc1cccc(C(C)C)c1` stands “inactive”; under `CSc1nc(N=[N+]=[N-])nc(NC(C)C)n1`, “inactive”.
To `CN(N=O)C(N)=O` belongs “inactive”.
Under `O=C(Nc1ccccc1)N(Cc1ccc(Cl)cc1)C1CCCC1` stands “inactive”; under `CC(CCc1ccccc1)NC(C)C(O)c1ccc(O)cc1` (stereo not given), “inactive”; under `COC(=O)c1c(C(F)F)nc(C(F)(F)F)c(C2=NCCS2)c1CC(C)C`, “inactive”.
On to `CC(=O)CCc1ccc2c(c1)OCO2`, for which the compound was classed as inactive.
Under `C=C(C)CN(CC)c1c([N+](=O)[O-])cc(C(F)(F)F)cc1[N+](=O)[O-]` stands “inactive”; under `CC(C)[N+](=O)[O-]`, “inactive”.
To `CCCCc1c(C)nc(NCC)[nH]c1=O` belongs “inactive”.
Take `CNNC`: the outcome was inactive.
To `COc1ccc(C(=O)N2CCCC2=O)cc1` belongs “inactive”; to `O=C(NCO)NCO`, “inactive”.
Under `CCOC(=O)/C=C(C)/C=C/C[C@@H](C)CCCC(C)C` stands “inactive”.
Regarding `COC(=O)C(c1ccccc1)C1CCCCN1` (stereo not given), the call was inactive.
In the case of `O=C(CCN1CC1)OCC(CO)(COC(=O)CCN1CC1)COC(=O)CCN1CC1`, the compound was classed as inactive.
As for `C[N+](C)=CCl`, the result was inactive.
As for `COP(=S)(OC)Oc1ccc(S(N)(=O)=O)cc1`, the compound was classed as inactive.
Under `Nc1cc(Cl)ccc1O` stands “inactive”.
Under `CCC1(c2ccccc2)C(=O)N=C(O)NC1=O` (stereo not given) stands “inactive”; under `Cc1nnc2n1-c1sc(CCC(=O)N3CCOCC3)cc1C(c1ccccc1Cl)=NC2`, “inactive”; under `CCCSC(=O)Cl`, “inactive”.
As to `CCOP(=S)(OCC)Oc1cc(-c2ccccc2)on1`, the result was inactive.
Regarding `CC1CCC(=O)O1` (stereo not given), the outcome was inactive.
Under `O=C(O)C(Br)CBr` (stereo not given) stands “inactive”; under `ClC(Br)Br`, “inactive”.
Regarding `O=C(O)c1cccc(Cl)c1`, the compound was called inactive.
As for `CC1(C)CON(Cc2ccccc2Cl)C1=O`, the compound was classed as inactive.
Under `Cc1ncc2n1-c1ccc(Cl)cc1C(c1ccccc1F)=NC2` stands “inactive”.
